According to the supplement of paper PMC13380429:

What follows are compounds tested on Vero E6 infected with SARS-CoV-2 (assay: morphology score (similarity to uninfected cells); higher = more like uninfected cells). Conditions: 24 h.

Compound | morphology score
O=C(O)[C@@H](S)[C@@H](S)C(=O)O [dimercaptosuccinic-acid] (10 µM) | 0.102
C[C@](N)(Cc1ccc(O)c(O)c1)C(=O)O [methyldopa] (10 µM) | -0.111
CNC(=O)Oc1ccccc1OC(C)C [propoxur] (10 µM) | -0.276
CC1(C)CCC(C)(C)c2cc(Cn3cccn3)c(/C=C/c3ccc(C(=O)O)cc3)cc21 [palovarotene] (10 µM) | -0.127
C=CC(C)(C)c1cc(/C=C/C(=O)c2ccc(O)cc2)c(OC)cc1O [licochalcone-A] (10 µM) | -0.0626
Nc1nc(=O)n([C@H]2C[C@H](O)[C@@H](CO)O2)cc1Cl [cytochlor] (10 µM) | 0.156

The compounds below were run on Vero E6 infected with SARS-CoV-2 (assay: SARS-CoV-2 infection rate relative to infected DMSO; higher = more infection, active = 60 or less). Conditions: 24 h.

Compound | SARS-CoV-2 infection rate
Cc1ccc(/C=N/NC(=O)c2ccccc2Oc2ccccc2)o1 (10 µM) | 82.5% (inactive)
CCCCCCCCCCCCCCCCCC(=O)OC[C@@H](O)[C@H]1OC[C@H](O)[C@H]1O [sorbitan-monostearate] (10 µM) | 97.5% (inactive)
CCn1cnc2c(Nc3cccc(Cl)c3)nc(N[C@@H]3CCCC[C@@H]3N)nc21 (0.833333 µM) | 114% (inactive)
COc1cc(C(=O)OCCCN2CCCN(CCCOC(=O)c3cc(OC)c(OC)c(OC)c3)CC2)cc(OC)c1OC [dilazep] (0.833333 µM) | 106% (inactive)
CCc1c2c(nc3ccc(OC(=O)N4CCC(N5CCCCC5)CC4)cc13)-c1cc3c(c(=O)n1C2)COC(=O)[C@]3(O)CC [irinotecan] (0.833333 µM) | 98% (inactive)
O=c1c(O[C@@H]2O[C@H](CO)[C@H](O)[C@H](O)[C@H]2O)c(-c2ccc(O)c(O)c2)oc2cc(O)cc(O)c12 [hyperin] (10 µM) | 112% (inactive)
O=C1N[C@@H]2[C@@H](O)[C@@H](O)[C@H](O)[C@@H](CO)N2C1=O [kifunensine] (10 µM) | 94% (inactive)
CCOc1ccc(Cc2cc([C@]34OC[C@](CO)(O3)[C@@H](O)[C@H](O)[C@H]4O)ccc2Cl)cc1 [ertugliflozin] (10 µM) | 107% (inactive)
CC(=O)c1c(O)cc(C)oc1=O [dehydroacetic-acid] (10 µM) | 93.5% (inactive)
O=C(Oc1cc(S(=O)(=O)c2ccccc2)ccc1[N+](=O)[O-])c1ccc(Cl)cc1 (10 µM) | 104% (inactive)
COc1ccc(NS(=O)(=O)c2ccc(N)cc2)nn1 [sulfamethoxypyridazine] (10 µM) | 110% (inactive)
O=C[C@H](F)[C@@H](O)[C@@H](O)[C@H](O)CO [2-fluoro-2-deoxy-D-galactose] (10 µM) | 116% (inactive)
COc1cc2nccc(Oc3ccc(NC(=O)Nc4ccc(F)cc4F)c(F)c3)c2cc1OC (10 µM) | 111% (inactive)
O=C(O)CCCCCCCC(=O)O [azelaic-acid] (10 µM) | 104% (inactive)
NC(=O)CCCCC1CCSS1 (stereo unspecified) [lipoamide] (10 µM) | 108% (inactive)
NC(=O)c1cnc(N[C@@H]2CCCC[C@@H]2N)nc1Nc1cccc(-n2nccn2)c1 (10 µM) | 17.5% (active)
Nc1c(CC(=O)O)cccc1C(=O)c1ccc(Br)cc1 [bromfenac] (10 µM) | 104% (inactive)
Cc1cc(C)c(S(=O)(=O)Nc2cccc(C(F)(F)F)c2)c(C)c1 (10 µM) | 108% (inactive)
Cn1nnc(-c2ccc(-c3ccc(N4C[C@H](COP(=O)(O)O)OC4=O)cc3F)cn2)n1 [tedizolid-phosphate] (10 µM) | 88% (inactive)
CC[N+](CC)(CC)CC(=O)Nc1c(C)cccc1C (10 µM) | 104% (inactive)

Compound | SARS-CoV-2 infection rate
OCCN(CCO)c1nc(N2CCCCC2)c2nc(N(CCO)CCO)nc(N3CCCCC3)c2n1 [dipyridamole] (10 µM) | 90.5% (inactive)
O=C(CCCN1CCC(n2c(=O)[nH]c3ccccc32)CC1)c1ccc(F)cc1 [benperidol] (10 µM) | 118% (inactive)
CC1CCN(CC[C@H]2CCCN2S(=O)(=O)c2cccc(O)c2)CC1 (10 µM) | 102% (inactive)
O=C(/C=C/c1ccc(O)cc1)c1ccc(O)cc1O [isoliquiritigenin] (10 µM) | 103% (inactive)
CCn1nc(C2CCN(C(=O)CCO)CC2)nc1-c1cnc(N)c(-c2nnc(C(C)(C)C)o2)n1 (0.833333 µM) | 94% (inactive)
O=C(Nc1cccnc1)N1CCC(Cc2cccc(Oc3ccc(C(F)(F)F)cn3)c2)CC1 (0.833333 µM) | 95.5% (inactive)
CS(=O)(=O)n1cc2c(n1)CN([C@H]1CO[C@H](c3cc(F)ccc3F)[C@@H](N)C1)C2 [omarigliptin] (10 µM) | 107% (inactive)
CCC1(C2=NCCN2)Cc2ccccc2O1 (stereo unspecified) [efaroxan] (10 µM) | 95% (inactive)
CN1C(=O)/C(=C2/C(=O)Nc3ccccc32)c2ccccc21 [meisoindigo] (0.833333 µM) | 96.5% (inactive)
Cc1cc(C(C)(C)C)cc(C)c1CC1=NCCN1 [xylometazoline] (10 µM) | 106% (inactive)
NCC(=O)O (10 µM) | 104% (inactive)
COc1cnc(NS(=O)(=O)c2ccc(N)cc2)nc1 [sulfameter] (10 µM) | 111% (inactive)
CC1C(=O)OC2C(O)C34C5CC(C(C)(C)C)C36C(OC(=O)C6O)OC4(C(=O)O5)C12O (stereo unspecified) [ginkgolide-B] (10 µM) | 93% (inactive)
Cc1ccc([N+](=O)[O-])cc1O [2-methyl-5-nitrophenol] (10 µM) | 98.5% (inactive)
O=C(O)[C@@H](S)[C@@H](S)C(=O)O [dimercaptosuccinic-acid] (10 µM) | 100% (inactive)
C[C@](N)(Cc1ccc(O)c(O)c1)C(=O)O [methyldopa] (10 µM) | 97.5% (inactive)
CNC(=O)Oc1ccccc1OC(C)C [propoxur] (10 µM) | 118% (inactive)
CC1(C)CCC(C)(C)c2cc(Cn3cccn3)c(/C=C/c3ccc(C(=O)O)cc3)cc21 [palovarotene] (10 µM) | 108% (inactive)
C=CC(C)(C)c1cc(/C=C/C(=O)c2ccc(O)cc2)c(OC)cc1O [licochalcone-A] (10 µM) | 114% (inactive)
Nc1nc(=O)n([C@H]2C[C@H](O)[C@@H](CO)O2)cc1Cl [cytochlor] (10 µM) | 102% (inactive)
